# Most compounds without a hit are left out; they make up all but 19% or so of the library.
# IL-1B inflam inh: blocks inflammasome-driven IL-1 beta release. THP-1 LPS/ATP IL-1B secretion, AlphaLISA, 16 h; active compounds read low. activity change, % at 57.5 µM. hit rate 4.7% among 360,000; in the data active = activity change below about -50%; inconclusive = mostly about -30% to -49%
#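 Secreted IL-1B measured by AlphaLISA bead assay after 16 h compound exposure of THP-1 cells; compounds (final up to 57.5 uM) added 1 h before LPS (250 ng/mL) and ATP (1.25 mM) stimulation; lower signal means less secretion.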
# HT1080 IDH1KD tx: kills HT-1080 cells with IDH1 knockdown | Potency, µM (top dose mostly 46.1 µM), most hits filed as cytotoxic | HT-1080 IDH1 knockdown viability, ATP luminescence, 48 h | hit rate 2% among 360,000 | AID 686971
#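 Viability of IDH1-knockdown HT-1080 fibrosarcoma cells was assessed by CellTiter-Glo after 48 h at 37 °C with titrated compound; concentration-effect curves were classified by fit quality and response size.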
# TDP1 cell noCPT: qHTS for Inhibitors of human tyrosyl-DNA phosphodiesterase 1 (TDP1): qHTS in cells in absence of CPT; DT40 Tdp1-/- hTDP1 cells, no CPT, ATP luminescence, 48 h; Potency, µM (titrated, usually from 46.2 µM), usual class: inhibitors; hit rate 15% among 420,000; note: nearly all actives have a fitted effect of over 55% in size
#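 Compound effects on proliferation are scored in DT40 Tdp1-/-;hTDP1 cells in the absence of CPT. ATP levels (CellTiter-Glo luminescence) are recorded after a ≥48 hr, 37 °C incubation.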
# TDP1 cell CPT: DT40-hTDP1 cell growth loss with CPT; Potency, µM (titrated, usually from 46.2 µM), actives largely listed as inhibitors; chicken DT40 Tdp1-/-;hTDP1 cells + 20 nM CPT, ATP luminescence, 48 h; AID 686979; hit rate 12% among 420,000; note: nearly all actives have a fitted effect of over 55% in size
#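 Chicken DT40 Tdp1-/- cells stably complemented with human TDP1 were seeded at 400 cells/well in medium containing 20 nM camptothecin, exposed to pin-transferred compounds, and grown at 37 °C for at least 48 hr. Viability was read as ATP luminescence.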
# uPA surface inh: inhibitors of cell surface uPA generation. AID 540303. hit rate 0.31% among 330,000. cell surface uPA generation assay, qHTS. Potency, µM (series often up to 38.3 µM), most hits filed as inhibitors; active = well fitted inhibition curve with a large enough effect; inconclusive = small, poorly fitted or top-dose-only effect; inactive = no such curve, though single readings can be large or run the other way; tested in mouse RAW 264.7 cells; note: nearly all actives have a fitted effect of over 55% in size
# HT1080NT lethal: kills 2HG-producing HT-1080-NT fibrosarcoma cells; HT-1080-NT fibrosarcoma viability, CellTiter-Glo ATP luminescence, 48 h; Potency, µM (series often up to 46.1 µM), actives largely listed as cytotoxic; hit rate 1.6% among 360,000; AID 686970;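 note: NT is the 2HG producing partner of a matched IDH1 knockdown line; nearly all actives have a fitted effect of over 55% in size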
#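 Viability by CellTiter-Glo luminescence after 48 h compound exposure at 37C of HT-1080-NT cells (750/well, RPMI, 5% FBS). % activity scaled between DMSO wells and medium-only wells, then curve-fitted and categorized by curve class.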
# Numbers stand for hits; - = inactive; ? = inconclusive; . = not tested or not shown; [ ] = remark or other dose. Unless noted, calls come from the whole dose curve; as a rule, active = well fitted curve in the direction sought with a large enough effect; inconclusive = small, poorly fitted or top-dose-only effect, or another doubt; inactive = no such curve, though single readings can be large; an effect the other way counts as inactive or inconclusive.
SMILES,IL-1B inflam inh,HT1080 IDH1KD tx,TDP1 cell noCPT,TDP1 cell CPT,uPA surface inh,HT1080NT lethal
Nc1ccc2ccccc2c1C(=O)c1ccccc1,-,-,?,-,-,-
COc1ccc(Br)cc1CSC(=N)N,-88,-,?,?,-,-
COc1cccc(NC(=O)[C@H](C)NC(=O)C2CCN(S(=O)(=O)c3ccc(C)cc3)CC2)c1,-,-,-,-,-,-
N#Cc1c(N)nc2c(c1-c1ccc(F)cc1)c(=O)nc1sccn12,-,-,2.6µM,-,-,-
Cc1cc(=O)oc2cc(OCC(=O)NCCN3CCOCC3)c(Cl)cc12,-,-,-,-,-,-
CCN(CC)S(=O)(=O)c1ccc(C)c(NC(=O)/C=C/c2cccs2)c1,?,-,13µM,21µM,-,-
COc1ccc(CCNC(=O)c2cccc(Nc3nc4ccccc4nc3-n3nc(C)cc3C)c2)cc1OC,.,.,4.61µM,5.17µM,.,.
O=S(=O)(c1ccccc1)N1CCN(c2nnc(-c3ccccc3)c3ccccc23)CC1,-,-,15µM,18µM,-,-
O=[N+]([O-])c1ccc2c(c1)Cc1cc(F)ccc1-2,-,-,?,-,-,?
CCOc1cc(/C=N/NC(=O)COc2ccc(Cl)cc2)ccc1OS(=O)(=O)c1ccccc1,-,?,23µM,?,-,-
CCOC(=O)c1cc(-c2ccccc2)n(CCC(=O)Nc2ccc(OC)c(Cl)c2)c1C,.,.,16.4µM,16.4µM,.,.
COc1ccccc1C(CC(=O)c1ccccc1)CC(=O)c1ccccc1,?,-,?,-,-,-
O=c1c2ccccc2nnn1-c1ccccc1[N+](=O)[O-],-,-,-,-,.,-
CCN(CC)CCN(Cc1cc2cc3c(cc2[nH]c1=O)OCCO3)C(=S)NCCOC,?,-,?,?,.,-
O=C(Nc1ccc(N2CCCC2)cc1)C(Cl)c1ccccc1 (stereo not drawn),-,-,13µM,8.2µM,-,-
Cc1ccccc1NC(=O)Cc1nc(-c2c[nH]c(C(=O)N3CCCC3)c2)cs1,-,-,?,18µM,-,-
CCc1ccccc1NC(=O)CSc1nc2ccccc2nc1N1CCOCC1,-,-,?,-,-,-
O=S(=O)(NCCS(=O)(=O)N1CCN(c2ccc(F)cc2)CC1)c1ccc(F)cc1,-,-,-,-,.,-
CC(=O)N/C(=C\c1ccccc1)C(=O)OCc1cccc(S(=O)(=O)N(C)C)c1,-,-,?,16µM,-,-
COc1ccc(-c2csc(Nc3cc(C)ccn3)n2)cc1OC,-87,?,?,?,-,-
CC(C)(C)OC(=O)Nc1ccccc1-n1nnnc1C(C(=O)c1ccc(F)cc1)N1CCOCC1 (stereo not drawn),-,-,-,-,.,-
COc1ccc(NC(=O)CCNS(=O)(=O)c2ccccc2F)cc1S(N)(=O)=O,-,-,-,-,-,-
COc1ccc(NC(=O)Cn2cnc3sc(C)c(S(=O)(=O)N4CCOCC4)c3c2=O)c(OC)c1,-,?,-,-,-,-
CC(=O)Nc1cccc(-c2ccnc3c2CC(C(=O)Nc2ccc(Cl)cc2)O3)c1 (stereo not drawn),?,21µM,16µM,16µM,.,?
c1ccc(Nc2nc(N3CCNCC3)nc(N3CCOCC3)n2)cc1,-63,-,?,?,-,-
COc1ccc(COCC(O)CN2CCN(S(=O)(=O)c3ccc(C(C)C)cc3)CC2)cc1 (stereo not drawn),-,-,21µM,26µM,-,-
C=CCOc1ccccc1/C=N/NC(=O)c1ccc(Cl)cc1Cl,-,-,?,-,-,-
CC(C)(Cc1ccc(O)cc1)NC(=O)CC(=O)N/N=C/c1ccc(Cl)cc1,-,-,18.4µM,?,?,?
CC(C)NS(=O)(=O)c1ccc(CCC(=O)Nc2cc(Cl)ccc2Oc2ccccc2)cc1,-,-,23.1µM,23.1µM,-,-
